# From PubChem BioAssay
# Most compounds without a hit are left out; they make up all but 6% or so of the library.
# D1 agonist: Allosteric Agonists of the Human D1 Dopamine Receptor: qHTS; activation, % at 2 µM; 1% of 360,000 active; D(1A) dopamine receptor (Homo sapiens), P21728; HEK293 T-REx D1 cells, calcium flux, agonist mode; in the data active means activation above about 30%; further: 0% is about no effect
# Target sequence (P21728 whole entry, looked up): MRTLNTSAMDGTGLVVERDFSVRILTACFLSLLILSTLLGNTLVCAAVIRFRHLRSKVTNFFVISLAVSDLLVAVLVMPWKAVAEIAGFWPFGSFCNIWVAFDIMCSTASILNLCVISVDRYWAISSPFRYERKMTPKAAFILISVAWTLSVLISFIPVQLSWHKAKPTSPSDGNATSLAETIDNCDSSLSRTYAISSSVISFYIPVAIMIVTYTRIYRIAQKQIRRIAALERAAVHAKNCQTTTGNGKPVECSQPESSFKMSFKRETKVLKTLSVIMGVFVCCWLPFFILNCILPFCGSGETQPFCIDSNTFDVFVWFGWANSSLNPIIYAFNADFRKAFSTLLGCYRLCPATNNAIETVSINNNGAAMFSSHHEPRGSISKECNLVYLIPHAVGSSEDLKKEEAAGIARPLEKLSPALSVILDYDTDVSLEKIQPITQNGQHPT
#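 Agonism was scored from calcium flux recorded over 180 s (1 read/s) after pintool compound addition, following a 10-cycle baseline. Cells were inducible force-coupled HEK293 TREx D1, plated overnight at 30 C and loaded with no-wash calcium dye.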
# DRD3 antagonist: qHTS of D3 Dopamine Receptor Antagonist: qHTS | D(3) dopamine receptor (Homo sapiens), P35462 | D3R cells, DiscoveRx beta-arrestin luminescence, antagonist mode; hits give low values | max response, negative = inhibition, % | 2.5% of 360,000 active | AID 652054, 2013; in the data active means max response below about -50%; inconclusive means no clear call, values can overlap the other calls; further: on the % scale 0 is the no-effect control and ±100 the full control effect
#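 Cells expressing the human receptor were seeded at 1500 cells/well, incubated overnight at 37 degrees C in 5% CO2, then exposed to library compounds with dopamine controls for 90 minutes at 37 degrees C before luminescent detection.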
# BCR signal inh: qHTS Assay to Find Inhibitors of Chronic Active B-Cell Receptor Signaling; 0.05% of 340,000 active; ABC-DLBCL IkBa-CBG/CBR reporter, luminescence ratio, 4 h; Potency, µM (titrated, usually from 46.1 µM), inactives show at the top dose activity change, negative = inhibition, hits mostly inhibitors; active means well fitted inhibition curve with a large enough effect in the signal ratio, with a control signal flat, not every such curve was filed as active; inconclusive means small, poorly fitted or top-dose-only effect, or effect the other way, or a change in a side signal; the % refers to the signal ratio;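 further: potency means the concentration at half of the fitted maximal effect; plate controls were basal doxycycline-induced cells for no effect and cells given 10 µM MG132 for full effect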
#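 Cell line TMD8 (human ABC DLBCL), stably expressing tet-inducible CBG68-IkBa fusion and CBR; IMDM/0.5% FBS; cpd up to 46 uM; dox induction, 4 h, 37C/5% CO2; dual luminescence; green/red ratio; MG132 control.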
# D1 antag: Antagonist of Human D 1 Dopamine Receptor: qHTS. D(1A) dopamine receptor (Homo sapiens), P21728. HEK293 TREx D1 cells, calcium flux, dopamine EC80; hits give low values. activity change, negative = inhibition, % at 10 µM. 3.2% of 360,000 active. AID 504652, 2011; in the data active means activity change below about -30%; further: on the % scale 0 is the no-effect control and ±100 the full control effect
#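 Inducible Hek293 Trex D1 cells (tetracycline, overnight, 30 C). Calcium dye 30–90 min RT. Antagonist mode: EC80 dopamine added after 180 s compound read.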
# D1 PAM: Potentiators of Human D1 Dopamine Receptor: qHTS | D(1A) dopamine receptor (Homo sapiens), P21728 | potentiation, % at 10 µM | 0.036% of 360,000 active | HEK293 TREx D1 cells, calcium flux, dopamine EC20 potentiation; in the data active means potentiation above about 30%; further: 0% is about no effect
# DRD3 agonist: qHTS of D3 Dopamine Receptor Agonist: qHTS | D3R DiscoveRx beta-arrestin cells, luminescence, 90 min | max activation, % | 0.58% of 410,000 active; in the data active means max activation above about 30%; further: 0% is about no effect
#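 Cells at 1500/well, incubated overnight, then treated with pinned compounds (dopamine as control) for 90 min at 37 degrees C. DiscoveRx reagent added for 30 - 60 minutes at room temperature; luminescence read.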
# * = called active by the depositor; u = inconclusive; x = no result given.
SMILES,D1 agonist,DRD3 antagonist,BCR signal inh,D1 antag,D1 PAM,DRD3 agonist
COC(=O)Cn1cc(/C=N/NC(=O)c2ccc(C#N)cc2F)c2ccccc21,5,-10,-2%,-39*,2,-10
CCOC(=O)N1CCC(N2CCN(c3ccccc3)CC2)CC1,2,8,2%,21,1,35*
Cc1ccc(NC(=O)C2CCCN(S(=O)(=O)c3cccc4nsnc34)C2)c(C)c1 (configuration not stated),0,x,x,-5,2,1
CC1(C(=O)NCc2ccc(F)c(F)c2)Cc2c(-c3ccccc3)ccnc2O1 (configuration not stated),x,0,x,x,x,-10
COc1ccc(C(=O)NN/C=C/C(=O)c2ccc(Br)cc2)cc1,x,-29,x,x,x,-11
COc1ccc(CCC(C)NCc2ccc(Cl)c(Cl)c2)cc1 (configuration not stated),32*,-55*,-1%,4,-2,-17
Cc1ccc(CNC(=O)c2nnn(Cc3ccc(F)cc3)c2N)cc1,8,x,x,-9,-4,-16
CN1CCN(C(=O)CSc2ccc(C(F)(F)F)cc2[N+](=O)[O-])CC1,4,12,4%,-65*,-10,-2
Cc1ccc(NS(=O)(=O)c2cccc(C(=O)NC3CCN(Cc4ccccc4)CC3)c2)c(C)c1,x,-97*,x,x,x,-20
O=[N+]([O-])c1cc(-n2cnnn2)ccc1N1CCC(Cc2ccccc2)CC1,-1,19,15%,-35*,-3,-1
Cc1nnc(Cc2ccco2)c2n[nH]c(C)c12,x,15,x,x,x,4
CCc1ccc(NC(=O)CSc2nnc3[nH]c(=O)cc(-c4ccccc4)n23)cc1,-2,x,-8%,x,0,-11
S=C(NCc1ccccc1)Nc1ccncc1,8,9,-1%,-56*,-17,16
COc1ccc([N+](=O)[O-])cc1Nc1c2ccccc2nc2ccccc12,1,-26,u,-41*,-10,-4
CC1(C(=O)NCc2ccccc2Br)CCN1C(=O)Cc1ccc(-c2ccccc2)cc1 (configuration not stated),x,3,x,x,x,0
COCCC1CCCCN1C(=O)c1cc(COc2ccc(-n3cncn3)cc2)on1 (configuration not stated),18,4,-3%,-64*,-9,1
Clc1cccc(-c2ccc3ncnc(NCc4ccc5c(c4)OCO5)c3c2)c1,8,x,u,22,7,x
O=C(NC(=S)Nc1ccc(N2CCCC2)cc1)c1ccccc1[N+](=O)[O-],0,-13,-10%,-72*,-2,-14
CC1=NN(c2ccccc2)C(=O)/C1=C\C=C1/N(C)c2ccccc2C1(C)C,68*,-26,14%,-19,-3,-19
COc1cc(C)c(C(=O)Oc2cc(C)c(C(=O)O)c(O)c2C)c(OC)c1C,-2,-3,0%,-66*,-5,-10
O=C(NCc1cccc(F)c1)Nc1nnc([C@H]2C[C@H](O)[C@@H](CO)O2)s1,x,8,x,x,x,6
CCCCCCN1C=CC=C/C1=C/C=C(C#N)C#N,132*,8,0%,6,3,1
CCCc1cc(=O)[nH]c(SCC(=O)N(C)CC(=O)Nc2ccc(C)cc2)n1,2,-11,u,-36*,-8,-4
Cc1ccccc1-c1nc(S(=O)(=O)c2ccccc2)c(NCCCN2CCOCC2)o1,x,-65*,u,x,x,-6
Cc1cccc(C)c1NC(=O)C(c1ccnc2ccccc12)N1CCN(C)CC1 (configuration not stated),x,-23,x,x,x,-11
